# Unmarked numbers belong to inactive results. This is one part of the list. Active and inactive are the calls of the source.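 Rule for the calls, unless noted: active = membrane potential signal shifting up or down by more than 3 SD of buffer-only wells, on both duplicate plates; inactive = the rest.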
# Assays:
# [1] = thallium flux activation in parental CHO cells, counter-screen for KCNQ1 potentiator project (AID 493006;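 active = duplicate-averaged activation above buffer control mean plus 5 SD of those controls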;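 for activation: fluorescence ratio of max minus min over baseline after K+ and Tl+ depolarization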); conditions: parental CHO-K1 cells, FluxOR thallium flux, at 10 µM; stronger effect = higher value
# [2] = biological target: Potassium voltage-gated channel subfamily KQT member 1 (Homo sapiens) (UniProt P51787); test: KCNQ1 potassium channel potentiators, confirmation, FluxOR thallium flux, CHO cells, duplicates (AID 493007;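 active = potentiation averaged over duplicate wells exceeding buffer-only control mean by more than 3 SD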;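 for outcome: cells depolarized by a potassium plus thallium sulfate stimulus after compound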;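 for potentiation: 0% = buffer-only wells and 100% = R-L3 activator control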); conditions: KCNQ1 cell line, FluxOR thallium flux fluorescence, at 10 µM; stronger effect = higher value, % of reference activator effect, buffer zero
# Potassium voltage-gated channel subfamily KQT member 1 (Homo sapiens), sequence (P51787 whole entry, looked up): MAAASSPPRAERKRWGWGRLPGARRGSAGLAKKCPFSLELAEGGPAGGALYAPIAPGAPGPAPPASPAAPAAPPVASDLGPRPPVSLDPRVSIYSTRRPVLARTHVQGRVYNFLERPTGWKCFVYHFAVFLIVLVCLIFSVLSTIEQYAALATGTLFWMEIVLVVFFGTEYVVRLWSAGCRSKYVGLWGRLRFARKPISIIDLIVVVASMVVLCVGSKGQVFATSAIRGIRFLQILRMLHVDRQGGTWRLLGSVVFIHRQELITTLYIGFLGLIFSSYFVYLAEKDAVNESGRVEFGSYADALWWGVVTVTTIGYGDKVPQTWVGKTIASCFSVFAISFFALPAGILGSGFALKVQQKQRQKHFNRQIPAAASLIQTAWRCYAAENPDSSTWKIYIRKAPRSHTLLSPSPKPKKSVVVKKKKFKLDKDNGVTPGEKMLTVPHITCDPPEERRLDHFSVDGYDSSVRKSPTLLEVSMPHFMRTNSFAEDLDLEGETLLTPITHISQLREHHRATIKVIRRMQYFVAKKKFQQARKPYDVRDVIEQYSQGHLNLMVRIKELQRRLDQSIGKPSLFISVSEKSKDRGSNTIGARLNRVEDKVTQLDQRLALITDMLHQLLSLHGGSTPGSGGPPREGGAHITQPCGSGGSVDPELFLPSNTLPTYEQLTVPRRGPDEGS
# [3] = biological target: Potassium voltage-gated channel subfamily KQT member 2 (Rattus norvegicus) (UniProt O88943); test: rat KCNQ2 channel potentiation, selectivity assay for KCNQ1 potentiator project, KCNQ2-CHO-K1 cells (AID 493009;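 active = mean duplicate potentiation above the buffer control mean plus 5 SD of buffer wells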;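 note: assay conditions were tuned for KCNQ1 rather than KCNQ2 modulators; signal is max minus min fluorescence divided by baseline after thallium stimulus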); conditions: FluxOR thallium flux fluorescence, at 10 µM; stronger effect = higher value, scaled: buffer 0, activator control 100
# Potassium voltage-gated channel subfamily KQT member 2 (Rattus norvegicus), sequence (O88943 whole entry, looked up): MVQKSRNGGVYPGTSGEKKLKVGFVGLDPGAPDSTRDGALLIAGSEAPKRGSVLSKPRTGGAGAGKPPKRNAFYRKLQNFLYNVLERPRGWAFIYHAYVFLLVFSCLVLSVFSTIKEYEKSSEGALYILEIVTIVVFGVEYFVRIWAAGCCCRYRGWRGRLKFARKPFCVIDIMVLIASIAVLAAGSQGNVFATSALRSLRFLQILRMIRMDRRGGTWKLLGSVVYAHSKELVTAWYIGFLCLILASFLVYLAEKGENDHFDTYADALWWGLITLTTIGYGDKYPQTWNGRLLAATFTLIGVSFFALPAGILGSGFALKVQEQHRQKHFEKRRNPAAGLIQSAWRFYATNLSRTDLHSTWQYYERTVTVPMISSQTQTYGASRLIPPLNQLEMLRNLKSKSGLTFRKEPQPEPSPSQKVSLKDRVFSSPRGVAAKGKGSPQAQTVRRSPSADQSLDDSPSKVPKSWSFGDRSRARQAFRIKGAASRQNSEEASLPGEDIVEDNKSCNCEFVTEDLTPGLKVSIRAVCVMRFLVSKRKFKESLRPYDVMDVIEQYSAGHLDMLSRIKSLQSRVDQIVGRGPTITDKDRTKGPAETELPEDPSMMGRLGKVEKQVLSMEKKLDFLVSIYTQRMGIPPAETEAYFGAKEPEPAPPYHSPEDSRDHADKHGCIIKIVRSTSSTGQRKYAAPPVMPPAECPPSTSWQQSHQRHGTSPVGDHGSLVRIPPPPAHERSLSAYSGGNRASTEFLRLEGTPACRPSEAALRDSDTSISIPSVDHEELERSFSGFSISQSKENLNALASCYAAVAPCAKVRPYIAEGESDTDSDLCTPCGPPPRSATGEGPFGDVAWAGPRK
# [4] = biological target: Potassium voltage-gated channel subfamily KQT member 1 (Homo sapiens) (UniProt P51787); test: KCNQ1 channel current potentiators, confirmation, orthogonal assay for KCNQ1 potentiator project, IonWorks patch clamp, KCNQ1-CHO cells (AID 493184;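 active = current rise at least 3 SD above the untreated control mean in each of two repeat wells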;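 for current potentiation: percent change of the same well's current before compound addition so 0% = no change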); conditions: automated patch clamp current, at 10 µM; stronger effect = higher value
# [5] = biological target: T1, Potassium voltage-gated channel subfamily E member 1 (Homo sapiens) + Potassium voltage-gated channel subfamily KQT member 1 (Homo sapiens) (UniProt P15382+P51787); test: KCNQ1/KCNE1 complex potentiators, confirmation, selectivity assay for KCNQ1 potentiator project, thallium flux, CHO-K1 KCNQ1/E1 cells (AID 493186;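 active = mean duplicate activation above the buffer control mean plus 5 SD of those controls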;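 for activation: 0% = assay buffer control and 100% = R-L3 activator control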); conditions: FluxOR thallium flux, at 10 µM; stronger effect = higher value
# T1 sequence (P51787 whole entry, looked up): as the sequence (P51787 whole entry, looked up) above
# [6] = thallium flux effects in parental CHO cells, counter-screen for KCNQ1 inhibitor project, cell-based, Tl flux (AID 588366;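 active = mean of duplicate thallium-flux fluorescence ratios in parental host cells more than 5 SD below the buffer control mean, cut at about 0.38 in these data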;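 note: ratio is peak minus minimum fluorescence divided by baseline fluorescence; actives read low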); conditions: parental CHO-K1, FluxOR thallium flux fluorescence ratio; at 10 µM; stronger effect = lower value; zero means no signal rise above baseline
# [7] = biological target: Potassium voltage-gated channel subfamily KQT member 2 (Rattus norvegicus) (UniProt O88943); test: KCNQ2 channel inhibition, selectivity assay for KCNQ1 inhibitor project, cell-based (AID 651746;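 active = mean percent inhibition of the KCNQ2 thallium signal more than 5 SD above the buffer-only control wells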;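 for inhibition: 0% = buffer control wells and 100% = XE-991 inhibitor control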); conditions: KCNQ2 cells, FluxOR thallium flux fluorescence, at 10 µM; stronger effect = higher value
# [8] = biological target: T1, Potassium voltage-gated channel subfamily E member 1 (Homo sapiens) + Potassium voltage-gated channel subfamily KQT member 1 (Homo sapiens); test: KCNQ1/KCNE1 channel inhibition, selectivity assay for KCNQ1 inhibitor project, CHO-K1 cells, thallium flux, FluxOR (AID 652147;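 active = mean percent inhibition of duplicate wells above the buffer-only control mean plus 3 SD of those controls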); conditions: FluxOR thallium flux fluorescence, at 10 µM; stronger effect = higher value
# [9] = membrane potential modulation in parental HEK293, confirmation, counter-screen for TRPC6 inhibitor project, cell-based (AID 2780); conditions: parental HEK293 membrane potential dye fluorescence; at 10 µM;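 for membrane potential signal change: plate controls were buffer EC0 wells for no effect and acetylcholine ECmax wells for full effect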
# [10] = biological target: Short transient receptor potential channel 6 (Mus musculus) (UniProt Q61143); test: mouse TRPC6 channel activators, confirmation, HEK293 cells, membrane potential dye, duplicate (AID 488961;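 active = ratio signal rise beyond 5 SD above unstimulated control wells' mean, seen in both duplicate runs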); conditions: HEK293-TRPC6 membrane potential dye fluorescence, FDSS, at 10 µM; stronger effect = higher value
# Short transient receptor potential channel 6 (Mus musculus), sequence (Q61143 whole entry, looked up): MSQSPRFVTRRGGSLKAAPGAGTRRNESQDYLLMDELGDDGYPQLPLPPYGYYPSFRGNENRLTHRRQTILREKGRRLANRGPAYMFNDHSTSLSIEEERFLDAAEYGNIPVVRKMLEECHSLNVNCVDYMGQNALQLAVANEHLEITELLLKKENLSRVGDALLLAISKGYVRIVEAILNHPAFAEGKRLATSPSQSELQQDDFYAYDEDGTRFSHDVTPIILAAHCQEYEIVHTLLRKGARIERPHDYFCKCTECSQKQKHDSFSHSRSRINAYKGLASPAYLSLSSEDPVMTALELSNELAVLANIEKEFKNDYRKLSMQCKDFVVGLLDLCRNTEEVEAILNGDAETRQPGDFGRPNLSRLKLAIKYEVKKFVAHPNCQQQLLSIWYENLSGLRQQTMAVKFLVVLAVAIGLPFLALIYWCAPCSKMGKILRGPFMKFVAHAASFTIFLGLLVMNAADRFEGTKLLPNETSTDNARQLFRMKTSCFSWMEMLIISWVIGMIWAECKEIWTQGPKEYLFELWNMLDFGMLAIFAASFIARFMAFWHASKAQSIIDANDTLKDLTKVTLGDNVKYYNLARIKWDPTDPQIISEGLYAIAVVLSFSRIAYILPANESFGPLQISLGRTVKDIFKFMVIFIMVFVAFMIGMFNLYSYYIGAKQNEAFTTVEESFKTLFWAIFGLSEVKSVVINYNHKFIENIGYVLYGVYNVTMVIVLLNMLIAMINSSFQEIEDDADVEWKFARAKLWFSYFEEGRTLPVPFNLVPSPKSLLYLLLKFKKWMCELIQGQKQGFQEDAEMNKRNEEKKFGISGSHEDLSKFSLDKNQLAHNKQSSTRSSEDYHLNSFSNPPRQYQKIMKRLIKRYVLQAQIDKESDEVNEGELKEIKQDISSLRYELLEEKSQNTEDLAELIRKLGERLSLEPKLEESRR
# [11] = biological target: Potassium voltage-gated channel subfamily KQT member 1 (Homo sapiens) (UniProt P51787); test: KCNQ1 potassium channel inhibitors, confirmation, cell-based, Tl flux, duplicate (AID 588353;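 active = primary screen active, with duplicate mean exceeding buffer control mean plus 3 SD of buffer wells, cut at about 28% in these data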;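 note: 0% = buffer control ratio and 100% = XE991 inhibitor control ratio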); conditions: KCNQ1 cell line, FluxOR thallium flux fluorescence, at 10 µM, stronger effect = higher value
# [12] = parental HEK293 membrane potential modulation, confirmation, counter-screen for TRPC6 modulator project, cell-based (AID 488924;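 active = membrane potential signal moves up or down beyond 5 SD from buffer-only wells, on both duplicate plates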); conditions: parental HEK293, membrane potential dye fluorescence; at 10 µM
# [13] = modulation of acetylcholine-evoked membrane potential, parental HEK293, confirmation, counter-screen for TRPC6 modulator project, cell-based, second counter-screen, membrane potential dye (AID 488926;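 active = membrane potential signal drops by more than 5 SD from the mean control signal, in both duplicate plates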); conditions: parental HEK293, membrane potential dye fluorescence, at 10 µM, after compound, maximal acetylcholine stimulation; stronger effect = higher value
# [14] = test system: Transient receptor potential cation channel subfamily C member 4 (mouse); test: TRPC4 modulation by TRPC6 hit compounds, confirmation, selectivity assay for TRPC6 modulator project, cell-based, HEK293 TRPC4/mu-opioid, membrane potential dye, mouse (AID 488927;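 active = membrane potential signal moved up or down beyond 5 SD of buffer control wells, in both duplicate plates, actives on both sides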;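 for percent change from control (negative = decrease, positive = increase): plate controls were assay buffer wells for no effect and DAMGO maximal-effect wells for full effect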); conditions: membrane potential fluorescence, at 10 µM
# [15] = test system: TRPC4 (transient receptor potential cation channel C4), mouse; test: TRPC4 inhibition by TRPC6 hit compounds, confirmation, selectivity assay for TRPC6 modulator project, cell-based, second screen, HEK293 TRPC4/mu-opioid, membrane potential dye (AID 488928;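 active = drop in membrane potential signal beyond 5 SD of the control wells in both duplicate plates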;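 note: TRPC4 counter screen for TRPC6 hits run under conditions tuned for TRPC6 not TRPC4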); conditions: membrane potential dye fluorescence, at 10 µM, stimulated with maximal-effect DAMGO; stronger effect = higher value
structure (smiles),measurement,setting,value
NC(=Nc1ccccc1)Nc1ccccc1,outcome,[1],inactive
same,outcome,[2],inactive
same,outcome,[3],inactive
same,outcome,[4],inactive
same,outcome,[5],inactive
Cc1ccccc1C(=O)NNC(=S)NC(=O)c1ccc(Cl)cc1Cl,outcome,[1],inactive
same,potentiation,[2],117% (active)
same,potentiation,[3],222% (active)
same,outcome,[4],inactive
same,activation,[5],19.9% (active)
COc1ccc(C(=O)NNC(=S)NC(=O)c2ccccc2)cc1,outcome,[1],inactive
same,potentiation,[2],58.5% (active)
same,potentiation,[3],166% (active)
same,outcome,[4],inactive
same,activation,[5],20.5% (active)
Cc1cccc(C(=O)NNC(=S)NC(=O)c2ccccc2)c1,outcome,[1],inactive
same,potentiation,[2],74.5% (active)
same,potentiation,[3],192% (active)
same,outcome,[4],inactive
same,activation,[5],46.6% (active)
CC(C)(C)C(=O)NC(=S)NNC(=O)C(c1ccccc1)c1ccccc1,outcome,[1],inactive
same,potentiation,[2],22% (active)
same,outcome,[3],inactive
same,outcome,[4],inactive
same,outcome,[5],inactive
CC1CN(C(=O)c2ccc(NS(=O)(=O)c3ccc(C(C)(C)C)cc3)cc2)CC(C)O1 (stereo unspecified),outcome,[1],inactive
same,outcome,[2],inactive
same,outcome,[3],inactive
same,outcome,[4],inactive
same,outcome,[5],inactive
CCN1/C(=C\c2ccc3ccccc3[n+]2CC)Sc2cc(C)ccc21,fluorescence ratio (Tl flux),[6],0.043 (active)
same,outcome,[7],inactive
same,outcome,[8],inactive
Cc1onc(-c2ccccc2)c1C(=O)NNC(=S)NC(=O)c1ccc(Br)cc1,outcome,[1],inactive
same,outcome,[2],inactive
same,outcome,[3],inactive
same,outcome,[4],inactive
same,outcome,[5],inactive
CCCOc1ccc(C(=O)NNC(=S)NC(=O)c2cccs2)cc1,activation,[1],139% (active)
same,potentiation,[2],135% (active)
same,potentiation,[3],275% (active)
same,outcome,[4],inactive
O=c1c2cc(Br)ccc2nc(-c2ccc(Cl)cc2)n1O,activation,[1],654% (active)
same,potentiation,[2],354% (active)
same,potentiation,[3],708% (active)
same,outcome,[4],inactive
CCCCC(=O)NNC(=S)NC(=O)C(c1ccccc1)c1ccccc1,outcome,[1],inactive
same,outcome,[2],inactive
same,outcome,[3],inactive
same,outcome,[4],inactive
same,outcome,[5],inactive
CC(Oc1ccc(Cl)cc1)C(=O)NNC(=S)NC(=O)c1ccco1 (stereo unspecified),outcome,[1],inactive
same,potentiation,[2],50% (active)
same,potentiation,[3],170% (active)
same,outcome,[4],inactive
same,activation,[5],13.8% (active)
Cc1onc(-c2ccccc2)c1C(=O)NNC(=S)NC(=O)c1ccc(F)cc1,outcome,[1],inactive
same,outcome,[2],inactive
same,outcome,[3],inactive
same,current potentiation,[4],16.2% (active)
same,outcome,[5],inactive
Cc1cccc(C(=O)NNC(=S)NC(=O)c2cccs2)c1,activation,[1],142% (active)
same,potentiation,[2],91% (active)
same,potentiation,[3],226% (active)
same,outcome,[4],inactive
Cc1cccc(C(=O)NC(=S)NNC(=O)c2ccccc2Cl)c1,outcome,[1],inactive
same,potentiation,[2],50.5% (active)
same,potentiation,[3],158% (active)
same,outcome,[4],inactive
same,outcome,[5],inactive
O=C(Nc1nnc(-c2cccs2)o1)c1cccc(C(F)(F)F)c1,activation,[1],208% (active)
same,potentiation,[2],50% (active)
same,outcome,[4],inactive
Cc1ccc(OCC(=O)NNC(=S)NC(=O)C(C)(C)C)c(Br)c1,outcome,[1],inactive
same,potentiation,[2],73% (active)
same,potentiation,[3],158% (active)
same,outcome,[4],inactive
same,outcome,[5],inactive
COC(=O)C1=NN(C(=O)c2ccc(C)cc2)C(O)(c2ccc(Cl)cc2)C1 (stereo unspecified),activation,[1],602% (active)
same,potentiation,[2],280% (active)
same,outcome,[4],inactive
Cc1onc(-c2ccccc2)c1C(=O)NNC(=S)NC(=O)c1ccc(Cl)cc1Cl,outcome,[1],inactive
same,potentiation,[2],29.5% (active)
same,outcome,[3],inactive
same,outcome,[4],inactive
same,outcome,[5],inactive
CC(C)(C)c1cc(CCC(=O)NNC(=S)NC(=O)c2ccccc2)cc(C(C)(C)C)c1O,activation,[1],188% (active)
same,potentiation,[2],61% (active)
same,potentiation,[3],185% (active)
same,outcome,[4],inactive
COc1ccc(C(=O)NC(=S)NNC(=O)c2cccc(C)c2)cc1,outcome,[1],inactive
same,potentiation,[2],128% (active)
same,potentiation,[3],227% (active)
same,outcome,[4],inactive
same,activation,[5],31.9% (active)
CC(C)(C)c1ccc(C(=O)NC(=S)NNC(=O)COc2ccccc2)cc1,activation,[1],186% (active)
same,potentiation,[2],59.5% (active)
same,potentiation,[3],208% (active)
same,outcome,[4],inactive
CC(C)c1ccc(OCC(O)Cn2cnc3ccccc32)cc1 (stereo unspecified),outcome,[9],inactive
same,outcome,[10],inactive
COc1ccc(CC(=O)Nc2sc(Cc3ccccc3)c(C)c2C(N)=O)cc1,outcome,[9],inactive
same,outcome,[10],inactive
CC(C)CCNc1nc(N2CCCC2)c2c(c1C#N)CCN(C)C2,membrane potential signal change,[9],-209% (active)
same,outcome,[10],inactive
CC1CC(C)CN(C/C=C/c2ccccc2[N+](=O)[O-])C1 (stereo unspecified),membrane potential signal change,[9],0.38% (active)
same,outcome,[10],inactive
COc1ccccc1C1SCCN1C(=O)c1ccc([N+](=O)[O-])cc1 (stereo unspecified),outcome,[9],inactive
same,outcome,[10],inactive
Cn1c(=O)n(C)c2cc(C(=O)Nc3ccc4c(c3)OCO4)ccc21,membrane potential signal change,[9],-371% (active)
same,outcome,[10],inactive
Cc1cc(NCc2ccccc2)nc2ccccc12,outcome,[1],inactive
same,outcome,[2],inactive
same,outcome,[3],inactive
same,outcome,[4],inactive
CCCCCOc1ccc(CSC2=NCCN2)cc1[N+](=O)[O-],outcome,[9],inactive
same,outcome,[10],inactive
CCN(CC)c1ccc2cc(C(N)=O)/c(=N\NC(=O)c3ccncc3)oc2c1,membrane potential signal change,[9],1.95% (active)
same,outcome,[10],inactive
O=C(NNS(=O)(=O)c1ccc(Cl)cc1)C1CCN(Cc2ccccc2)CC1,membrane potential signal change,[9],0.15% (active)
same,outcome,[10],inactive
COc1ccc(CNC(=O)c2cc3c(=O)n4ccccc4nc3n(CC3CCCO3)c2=N)cc1 (stereo unspecified),membrane potential signal change,[9],-176% (active)
same,outcome,[10],inactive
same,outcome,[1],inactive
same,outcome,[2],inactive
same,outcome,[3],inactive
same,outcome,[4],inactive
C=C(C)c1cccc(C(C)(C)NC(=O)NCCN(CC)CC)c1,membrane potential signal change,[9],0.09% (active)
same,outcome,[10],inactive
CCOC(=O)N1CCN(C(=O)c2ccc3c(c2)N(Cc2ccc(C)cc2)CCS3)CC1,outcome,[9],inactive
same,outcome,[10],inactive
Cn1c(=NC(=O)c2cnccn2)sc2ccccc21,membrane potential signal change,[9],-416% (active)
same,outcome,[10],inactive
CCOC(=O)N1CCC(O)(c2cc(C)c(C)cc2C)CC1,outcome,[9],inactive
O=C1c2ccccc2C(=O)c2c1cccc2N1CCN(Cc2ccccc2)CC1,membrane potential signal change,[9],-264% (active)
same,outcome,[10],inactive
CCCc1cc(=S)n2c([nH]c3ccccc32)c1C#N,membrane potential signal change,[9],22.1% (active)
same,inhibition,[11],80.5% (active)
same,fluorescence ratio (Tl flux),[6],0.394
same,inhibition,[7],91.3% (active)
same,outcome,[8],inactive
CN(C)CCOC(=O)C(c1ccccc1)C1(O)CCCC1 (stereo unspecified),membrane potential signal change,[9],0.13% (active)
same,outcome,[10],inactive
CCN(CC)CCn1c2ccc(Cl)cc2c2nc(C)sc21,membrane potential signal change,[9],-267% (active)
same,outcome,[10],inactive
C[C@H](NC(=O)OC(C)(C)C)c1nnc(SCC(=O)Nc2ccc(Br)cc2)o1,membrane potential signal change,[9],0.29% (active)
OCCC1CN(Cc2ccc3nsnc3c2)CCN1C1CCCCC1 (stereo unspecified),membrane potential signal change,[12],109% (active)
same,outcome,[13],inactive
same,"percent change from control (negative = decrease, positive = increase)",[14],18% (active)
same,inhibition,[15],37% (active)
OCCC1CN(Cc2ccc3nsnc3c2)CCN1C1CCCC1 (stereo unspecified),outcome,[9],inactive
same,outcome,[10],inactive
Cc1cc(Nc2ccc(N3CCOCC3)cc2)c2cccc(C)c2n1,membrane potential signal change,[9],-362% (active)
same,outcome,[10],inactive
CC(C)(C)NCc1cc(Br)ccc1OC1CCCC1,membrane potential signal change,[9],38.4% (active)
c1ccc(C2c3[nH]c4ccccc4c3CCN2Cc2cccn2-c2cccnc2)nc1 (stereo unspecified),membrane potential signal change,[9],-129% (active)
same,outcome,[10],inactive
CN(C)c1ccc(C2N(C)C(=O)c3ccccc3N2C)cc1 (stereo unspecified),outcome,[9],inactive
same,outcome,[10],inactive
COc1ccccc1OCCNCC(O)COc1cccc2[nH]c3ccccc3c12 (stereo unspecified),outcome,[9],inactive
same,outcome,[10],inactive
CCCCCCCCCCOC(=O)C[N+](C)(C)CC1CCCCC1O (stereo unspecified),membrane potential signal change,[9],2.25% (active)
same,outcome,[10],inactive
CCOC(=O)N1CCC(NC(=O)CN2C(=O)COc3ccc(C(C)(C)C)cc32)CC1,outcome,[9],inactive
CC(=O)Nc1ccc(NC(=O)CN2CCCC(C)C2)c(Cl)c1 (stereo unspecified),outcome,[12],inactive
same,outcome,[13],inactive
same,outcome,[14],inactive
same,outcome,[15],inactive
Clc1ccc(-n2nnnc2-c2cnc(-c3ccccn3)nc2-c2cccs2)cc1,membrane potential signal change,[12],133% (active)
same,outcome,[13],inactive
same,"percent change from control (negative = decrease, positive = increase)",[14],19.5% (active)
same,outcome,[15],inactive
COc1ccc(Br)cc1/C=N/n1c(C)nnc1C,outcome,[12],inactive
same,outcome,[13],inactive
same,"percent change from control (negative = decrease, positive = increase)",[14],10% (active)
same,outcome,[15],inactive

# Source: PubChem BioAssay
